Reference: PubChem BioAssay (NCATS)
Results filed as inconclusive are left out. Active and inactive are the calls of the source. Unless noted, the call rests on the fitted dose curve; in most records, active means well fitted curve in the direction sought with a large enough effect; inconclusive means small, poorly fitted or top-dose-only effect, or another doubt; inactive means no such curve, though single readings can be large; an effect the other way counts as inactive or inconclusive.

Legend:
[1] = target: Lysosomal acid glucosylceramidase (Homo sapiens) (UniProt P04062); experiment: Glucocerebrosidase-p2 (AID 348; in the data active means potency below about 10 µM; further: potency means the concentration at half of the fitted maximal effect); details: purified GBA, blue fluorogenic substrate, 40 min
Method in brief: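 Normal human glucocerebrosidase (0.2 nM) with blue fluorogenic substrate (80 uM final) in citrate/phosphate pH 5.9 with 10mM sodium taurocholate, 0.01% tween-20; 40 min RT, NaOH/glycine stop; fluorescence Ex 365/Em 440; AC50 from a titration from 0.6 nM upwards.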

[2] = AP1 Signaling Pathway (AID 357; active means well fitted curve in either direction with a large enough effect, not every such curve was filed as active;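 further: ME-180 reporter cells stimulated with EGF at its EC50 level; on the % scale 0 is the no-effect control and ±100 the full control effect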); details: ME-180 (cervical carcinoma) AP-1-bla reporter, EGF-induced, beta-lactamase ratio, 5 h; at 7.69 µM (top of the series) unless noted
Method in brief: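 Cells are seeded overnight, exposed to compound titrations and an EC50 level of EGF for 5 hours at 37 °C, then loaded with CCF4 dye for 2.5 hours. Beta-lactamase activity under the AP-1 element is read as a blue/green ratio.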

[3] = target: Cytochrome P450 1A2 (Homo sapiens) (UniProt P05177); experiment: p450-cyp1a2 (AID 410; calls by dose curve; further: potency means the concentration at half of the fitted maximal effect)
Method in brief: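 Luminescent demethylation readout: Luciferin-ME (100uM, equal to Km) turned over by 20nM CYP1A2 for 60 min at room temperature after NADPH regeneration addition, following 10 min compound preincubation. Normalization used 57 uM furafylline as full inhibition.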

[4] = NFAT Signaling Pathway (AID 444; active means well fitted curve in either direction with a large enough effect, not every such curve was filed as active;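 further: carbachol stimulus at about its EC50 of 1 µM final; on the % scale 0 is the no-effect control and ±100 the full control effect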); details: Jurkat NFAT-bla M1, carbachol, beta-lactamase ratio, 5 h; at 7.69 µM (top of the series) unless noted
Method in brief: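 Jurkat cells carrying an NFAT-driven β-lactamase reporter and co-transfected muscarinic M1 receptor were treated with compound plus carbachol (1 uM final, an EC50 level) for 5 h at 37 °C. CCF4 loading followed for 1 h at RT; 460/530 nm ratio gave %activity.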

[5] = Stat Signaling Pathway (AID 446; active means well fitted curve in either direction with a large enough effect, not every such curve was filed as active;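 further: ME-180 cervical cancer cells given 40 pM IL-6 alongside compound; SIE-controlled beta-lactamase reporter measured as 460/530 nm FRET emission ratio; on the % scale 0 is the no-effect control and ±100 the full control effect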)
Method in brief: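 Normalization used AC90 stimulation (300 pM IL-6) and AC90 inhibition (125 nM pan-JAK inhibitor at 40 pM IL-6). The underlying signal is SIE-driven beta-lactamase in ME-180 cells after 5 h IL-6 exposure with compound.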

[6] = target: Glucocorticoid receptor (Homo sapiens) (UniProt P04150); experiment: GR-GFP Redistribution (AID 450;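 active means compounds whose dose series gives a full or clear partial fitted curve of increased nuclear translocation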; further: potency means the concentration at half of the fitted maximal effect); details: U2OS GR-GFP nuclear translocation, laser cytometry, 2 h
[7] = target: Glucocorticoid receptor (Homo sapiens) (UniProt P04150); experiment: GR-EFC Redistribution (AID 451; calls by dose curve; further: potency means the concentration at half of the fitted maximal effect); details: CHO-K1 GR-EFC translocation, beta-gal luminescence, 2 h
Method in brief: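 CHO-K1 cells stably expressing nuclear-localized β-gal enzyme acceptor and GR fused C-terminally to the enzyme donor fragment; ligand-driven nuclear translocation restores β-gal by complementation. Compounds titrated up to 46 uM final, 2 h at 37 °C; luminescence read.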

[8] = target: Mitogen-activated protein kinase 10 (Mus musculus) (UniProt Q61831); experiment: JNK3 AlphaScreen Assay (AID 530; active means well fitted curve in either direction with a large enough effect, not every such curve was filed as active;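 further: kinase came from lysate of stimulated human HepG2 cells; signal reports phosphorylation of biotinylated GST-cJun 1-79 at Ser73 with 10 µM ATP; on the % scale 0 is the no-effect control and ±100 the full control effect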)
Method in brief: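 Phosphorylation of biotinylated GST-cJun(1-79) at Ser73 is measured by AlphaScreen proximity luminescence. Enzyme is JNK3 in HepG2 lysates activated with interleukin-1beta and tumor necrosis factor alpha; ATP is 10 uM final.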

[9] = target: 3',5'-cyclic-AMP phosphodiesterase 4B (Homo sapiens) (UniProt Q07343); experiment: qHTS Assay for Inhibitors of PDE-IV (AID 607; active means well fitted activation curve with a large enough effect in the main read-out, with a control signal flat, not every such curve was filed as active; further: % of control where 0% means no effect)
Method in brief: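 HEK293 ACTOne cells with CNG channel (1000/well), endogenous PDE4; membrane potential dye, compounds up to 22.9 uM final. Fluorescence Ex 535/Em 590; RO 20-1724 (100 uM final) as reference.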

[10] = target: Dual specificity protein kinase CLK4 (Homo sapiens) (UniProt Q9HAZ1); experiment: qHTS Assay for Inhibitors of CDC-like Kinase 4 (Kinase-Glo Assay) (AID 1770); further: on the % scale 0 is the no-effect control and ±100 the full control effect; nearly all actives have a fitted effect of over 65% in size
Method in brief: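 Recombinant human Clk4 (25 nM) phosphorylated RS repeat peptide (100 uM) with 1 uM ATP in Tris pH 7.5/MgCl2/EGTA/DTT/Triton buffer for 4.5 h at room temperature. Residual ATP was quantified by Kinase-Glo luciferase luminescence.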

[11] = target: Dual specificity protein kinase CLK4 (Homo sapiens) (UniProt Q9HAZ1); experiment: qHTS Assay for Inhibitors of CDC-like Kinase 4 (ADP-Glo Assay) (AID 1771); further: on the % scale 0 is the no-effect control and ±100 the full control effect; nearly all actives have a fitted effect of over 70% in size
Method in brief: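 ADP production was read by ADP-Glo luminescence after residual ATP depletion, following 1 h room-temperature reaction of 25 nM Clk4, 1 uM ATP and 100 uM RS peptide with MgCl2, EGTA, DTT and Triton X-100.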

[12] = target: Dual specificity protein kinase CLK4 (Homo sapiens) (UniProt Q9HAZ1); experiment: qHTS Assay for Inhibitors of CDC-like Kinase 4 (ADP-FP Assay) (AID 1795); further: on the % scale 0 is the no-effect control and ±100 the full control effect; nearly all actives have a fitted effect of over 60% in size
Method in brief: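 Recombinant human Clk4 (6.25 nM) phosphorylated RS repeat peptide (100 uM) with 1 uM ATP in Tris pH 7.5/MgCl2/EGTA/DTT/Triton buffer for one hour. ADP was quantified by Transcreener competitive fluorescence polarization against an ADP calibration curve.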

[13] = NCATS anti-infectives library activity on HEK293 viability as a counter-qHTS vs the C. elegans viability qHTS (AID 1745854); further: potency means the concentration at half of the fitted maximal effect
Method in brief: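 Cytotoxicity counter-screen to a worm viability qHTS: CellTiter-Glo luminescence read 10 min after reagent addition. Compounds (final up to 41.7 uM, a 1:5 dilution series) incubated 24 hr at 37C with 1,500 HEK293 cells per well; digitonin control.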

[14] = target: Glutathione peroxidase 1 (Homo sapiens) (UniProt P07203); experiment: Primary qHTS Assay for Inhibitors of Recombinant Selenoprotein Glutathione Peroxidase 1 (GPX1) (AID 1845191); further: on the % scale 0 is the no-effect control and ±100 the full control effect; nearly all actives have a fitted effect of over 65% in size
Method in brief: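 GPX1 10 nM, GR 100 nM, GSH 1 mM, NADPH 0.5 mM, CHP 0.5 mM (final). 30-min cpd preincubation, RT. Ex340/Em450 read t=0, t=15 min.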

[15] = target: Phospholipid hydroperoxide glutathione peroxidase GPX4 (Homo sapiens) (UniProt P36969); experiment: Primary qHTS Assay for Inhibitors of Recombinant Selenoprotein Glutathione Peroxidase 4 (GPX4) (AID 1845192); further: on the % scale 0 is the no-effect control and ±100 the full control effect; nearly all actives have a fitted effect of over 65% in size
Method in brief: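 qHTS, GR-coupled: GPX4 200 nM + cpd 30 min RT → GSH 1 mM, NADPH 0.5 mM, GR 100 nM → CHP 0.5 mM start; fluor 340/450 at t0 and t15 min; no-enzyme wells as control.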

[16] = qHTS profiling of the MIPE4 collection as inhibitors of Plasmodium falciparum (3D7) proliferation (AID 743344; call rule not given here;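 further: scaled between DMSO vehicle wells and 0.29 µM artemisinin as full inhibition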); details: P. falciparum 3D7 in erythrocytes, SYBR Green DNA fluorescence, 72 h; at 28.5 µM (top of the series)
Method in brief: (§1)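 Parasite DNA was quantified by SYBR Green I fluorescence (ex 485, em 535 nm) after overnight lysis in saponin/Triton buffer at room temperature. Cultures at 0.3% parasitemia and 2.5% hematocrit were first exposed to compound for 72 h at 37 C; signals were normalised to artemisinin (0.29 uM) and vehicle wells.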

[17] = qHTS profiling of the MIPE4 collection as inhibitors of Plasmodium falciparum (DD2) proliferation (AID 743345; call rule not given here); details: P. falciparum Dd2 in erythrocytes, SYBR Green DNA, 72 h; at 28.5 µM (top of the series)
Method in brief: as §1

[18] = qHTS profiling of the MIPE4 collection as inhibitors of Plasmodium falciparum (DD2) proliferation (Rep 2) (AID 743346; call rule not given here); details: P. falciparum Dd2 in erythrocytes, SYBR Green DNA, 72 h; at 28.5 µM (top of the series)
Method in brief: as §1

[19] = qHTS profiling of the MIPE4 collection as inhibitors of Plasmodium falciparum (HB3) proliferation (AID 743347; call rule not given here;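 further: plate controls were DMSO vehicle wells for no effect and artemisinin wells for full effect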); details: P. falciparum HB3 in erythrocytes, SYBR Green DNA, 72 h; at 28.5 µM (top of the series)
Method in brief: as §1

Sequence of Dual specificity protein kinase CLK4 (Homo sapiens) (Q9HAZ1 whole entry, looked up): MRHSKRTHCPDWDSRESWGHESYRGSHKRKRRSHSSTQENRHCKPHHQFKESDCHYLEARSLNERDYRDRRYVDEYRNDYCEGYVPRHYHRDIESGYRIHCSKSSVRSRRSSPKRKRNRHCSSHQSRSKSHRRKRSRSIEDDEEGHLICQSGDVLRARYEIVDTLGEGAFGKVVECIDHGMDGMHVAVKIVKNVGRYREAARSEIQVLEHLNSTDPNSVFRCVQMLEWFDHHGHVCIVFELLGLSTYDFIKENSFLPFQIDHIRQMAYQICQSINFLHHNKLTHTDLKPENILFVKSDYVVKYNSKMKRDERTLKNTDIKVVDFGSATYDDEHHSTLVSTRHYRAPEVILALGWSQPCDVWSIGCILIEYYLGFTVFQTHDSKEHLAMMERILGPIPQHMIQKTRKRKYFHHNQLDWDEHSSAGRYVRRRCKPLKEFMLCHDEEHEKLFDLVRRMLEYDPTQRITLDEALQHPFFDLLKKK
Sequence of Glucocorticoid receptor (Homo sapiens) (P04150 whole entry, looked up, the tested form may be a part): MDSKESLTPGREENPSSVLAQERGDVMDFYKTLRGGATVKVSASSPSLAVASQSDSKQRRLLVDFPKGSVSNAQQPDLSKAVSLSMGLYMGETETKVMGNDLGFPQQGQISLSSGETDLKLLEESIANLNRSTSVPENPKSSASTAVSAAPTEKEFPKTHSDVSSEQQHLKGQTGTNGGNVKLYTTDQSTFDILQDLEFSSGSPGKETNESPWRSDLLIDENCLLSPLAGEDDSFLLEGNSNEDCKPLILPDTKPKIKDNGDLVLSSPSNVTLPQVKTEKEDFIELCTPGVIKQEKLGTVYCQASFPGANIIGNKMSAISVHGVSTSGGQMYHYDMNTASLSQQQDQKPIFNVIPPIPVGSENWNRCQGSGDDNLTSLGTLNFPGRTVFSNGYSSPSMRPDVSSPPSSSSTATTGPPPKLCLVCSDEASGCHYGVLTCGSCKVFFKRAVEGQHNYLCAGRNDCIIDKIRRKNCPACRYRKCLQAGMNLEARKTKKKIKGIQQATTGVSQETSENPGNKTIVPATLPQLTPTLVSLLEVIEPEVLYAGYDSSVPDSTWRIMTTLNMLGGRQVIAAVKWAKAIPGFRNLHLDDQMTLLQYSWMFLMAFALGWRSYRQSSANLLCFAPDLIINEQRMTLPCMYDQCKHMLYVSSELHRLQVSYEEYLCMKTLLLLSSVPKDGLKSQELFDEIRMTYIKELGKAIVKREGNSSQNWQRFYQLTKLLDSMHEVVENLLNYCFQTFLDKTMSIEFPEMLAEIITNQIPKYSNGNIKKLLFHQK
Sequence of 3',5'-cyclic-AMP phosphodiesterase 4B (Homo sapiens) (Q07343 whole entry, looked up): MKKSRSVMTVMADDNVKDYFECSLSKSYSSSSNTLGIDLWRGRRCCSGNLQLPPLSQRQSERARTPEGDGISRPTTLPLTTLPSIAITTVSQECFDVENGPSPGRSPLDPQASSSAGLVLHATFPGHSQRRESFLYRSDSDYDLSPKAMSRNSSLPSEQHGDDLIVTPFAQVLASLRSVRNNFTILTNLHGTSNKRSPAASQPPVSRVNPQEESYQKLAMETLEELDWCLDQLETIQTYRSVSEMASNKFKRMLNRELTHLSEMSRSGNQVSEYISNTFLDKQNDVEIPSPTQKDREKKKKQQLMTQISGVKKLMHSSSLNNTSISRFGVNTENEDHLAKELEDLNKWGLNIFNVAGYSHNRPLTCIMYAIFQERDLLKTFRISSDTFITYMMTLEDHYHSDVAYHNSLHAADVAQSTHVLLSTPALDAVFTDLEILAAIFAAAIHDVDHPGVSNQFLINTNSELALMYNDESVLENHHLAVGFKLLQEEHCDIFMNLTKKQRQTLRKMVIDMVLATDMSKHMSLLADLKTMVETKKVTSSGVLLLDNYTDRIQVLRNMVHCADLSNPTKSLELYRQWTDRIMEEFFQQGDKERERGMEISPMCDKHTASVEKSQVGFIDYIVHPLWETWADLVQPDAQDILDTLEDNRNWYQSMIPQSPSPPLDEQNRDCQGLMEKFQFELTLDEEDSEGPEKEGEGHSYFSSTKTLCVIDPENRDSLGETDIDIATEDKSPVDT
Sequence of Glutathione peroxidase 1 (Homo sapiens) (P07203 whole entry, looked up): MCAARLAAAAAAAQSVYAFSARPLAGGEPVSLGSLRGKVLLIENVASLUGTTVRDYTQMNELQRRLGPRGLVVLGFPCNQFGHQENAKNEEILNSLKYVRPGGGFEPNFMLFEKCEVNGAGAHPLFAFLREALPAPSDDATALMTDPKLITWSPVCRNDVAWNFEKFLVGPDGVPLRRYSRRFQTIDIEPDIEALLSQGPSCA
Sequence of Lysosomal acid glucosylceramidase (Homo sapiens) (P04062 whole entry, looked up): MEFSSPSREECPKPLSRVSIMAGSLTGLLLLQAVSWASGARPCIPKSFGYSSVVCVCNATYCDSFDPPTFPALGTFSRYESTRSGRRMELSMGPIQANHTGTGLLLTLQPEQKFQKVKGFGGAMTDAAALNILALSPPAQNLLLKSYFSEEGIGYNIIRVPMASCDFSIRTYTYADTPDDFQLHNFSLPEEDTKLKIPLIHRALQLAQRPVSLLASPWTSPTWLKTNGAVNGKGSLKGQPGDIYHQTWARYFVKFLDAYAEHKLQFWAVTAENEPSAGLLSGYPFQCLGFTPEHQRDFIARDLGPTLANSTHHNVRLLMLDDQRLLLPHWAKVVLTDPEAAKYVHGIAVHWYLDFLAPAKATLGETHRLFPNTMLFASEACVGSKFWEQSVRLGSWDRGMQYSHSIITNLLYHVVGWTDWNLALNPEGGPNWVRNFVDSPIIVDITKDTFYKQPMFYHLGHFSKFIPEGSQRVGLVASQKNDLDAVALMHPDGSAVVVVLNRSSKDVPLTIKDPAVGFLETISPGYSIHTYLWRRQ
Sequence of Cytochrome P450 1A2 (Homo sapiens) (P05177 whole entry, looked up): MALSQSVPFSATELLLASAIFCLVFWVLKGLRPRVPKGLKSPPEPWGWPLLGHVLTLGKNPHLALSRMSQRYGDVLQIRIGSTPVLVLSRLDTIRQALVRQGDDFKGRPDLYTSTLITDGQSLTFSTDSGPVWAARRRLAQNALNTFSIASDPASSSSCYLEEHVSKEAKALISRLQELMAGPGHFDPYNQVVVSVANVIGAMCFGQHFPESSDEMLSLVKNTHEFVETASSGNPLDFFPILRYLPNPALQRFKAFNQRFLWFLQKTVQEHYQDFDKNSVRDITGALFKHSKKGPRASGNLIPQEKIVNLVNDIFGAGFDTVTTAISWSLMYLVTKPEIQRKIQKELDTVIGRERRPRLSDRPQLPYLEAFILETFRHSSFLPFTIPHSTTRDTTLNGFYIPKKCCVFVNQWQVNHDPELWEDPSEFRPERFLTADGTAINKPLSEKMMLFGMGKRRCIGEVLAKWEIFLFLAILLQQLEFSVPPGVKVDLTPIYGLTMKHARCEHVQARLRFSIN
Sequence of Phospholipid hydroperoxide glutathione peroxidase GPX4 (Homo sapiens) (P36969 whole entry, looked up): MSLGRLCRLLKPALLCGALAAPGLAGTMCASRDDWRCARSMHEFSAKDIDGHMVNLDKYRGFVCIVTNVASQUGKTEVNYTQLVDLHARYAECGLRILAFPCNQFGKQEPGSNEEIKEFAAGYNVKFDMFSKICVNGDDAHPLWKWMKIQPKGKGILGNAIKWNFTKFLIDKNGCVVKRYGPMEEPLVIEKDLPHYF

Which Potency [1] does the source give for COCCn1c(=O)c(-c2ccc(F)cc2)nc2cnc(Nc3cccc(OC)c3)nc21 here?
The Potency was > 11.4 µM (inactive).

What about the activity change, negative = inhibition [2] of the same molecule?
The activity change, negative = inhibition was -8.42% (inactive).

What about the Potency [3] of the same molecule?
The Potency was 3.16 µM (active).

And the activity change, negative = inhibition [4]?
The activity change, negative = inhibition was -5.01% (inactive).

And the outcome [5]?
Its outcome is “inactive”.

And the Potency [6]?
The Potency was > 9.22 µM (inactive).

And the Potency [7]?
Its Potency is > 46 µM (inactive).

What about the Potency [8] of the same molecule?
Its Potency is “inactive”.

And the Potency [9]?
The Potency was “inactive”.

And the Potency [10]?
The Potency was “inactive”.

And the Potency [11]?
Its Potency is “inactive”.

And the Potency [12]?
The Potency was “inactive”.

For CC(C)(C)NC(=O)N[C@H](C(=O)N1C[C@H]2[C@@H]([C@H]1C(=O)NC(CC1CCC1)C(=O)C(N)=O)C2(C)C)C(C)(C)C (stereo not given in full), which Potency [13] is on record?
The Potency was “inactive”.

And the Potency [14]?
Its Potency is “inactive”.

What about the Potency [15] of the same molecule?
Its Potency is “inactive”.

What does the source list for CCCCCCCCCCCCCCCCn1cc[n+](Cc2ccccc2)c1C?
parasite growth, % of DMSO control [16]: 5.58%; parasite growth remaining, % of DMSO control (lower = more inhibition) [17]: 6.21%; parasite growth, % of control (lower = inhibition) [18]: 8.98%; growth, % of control [19]: 5.99%; Potency [13]: 11.2 µM (active)
